In the library only some 11% were active in any assay of this set; here they are far more common.
G9a inh = qHTS Assay for Inhibitors of Histone Lysine Methyltransferase G9a | G9a H3K9 monomethylation, AlphaScreen, 2 h | Potency, µM (doses to about 102 µM), for inactives: top-dose activity, negative = inhibition, hits mostly inhibitors | 350,000 compounds, 8.8% hits | AID 504332, 2011; further: on the % scale 0 is the no-effect control and ±100 the full control effect; nearly all actives have a fitted effect of over 75% in size
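Signal arises when biotinylated H3K9 peptide, once monomethylated, bridges streptavidin donor and antibody-captured acceptor beads. Enzyme at 20 nM was preincubated 15 min with test compounds; peptide 500 nM and SAM 20 uM then reacted for 2 h.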
BAZ2B block = qHTS Assay for Inhibitors of BAZ2B; Potency, µM (titrated, usually from 114 µM), for inactives: at the highest dose activity change, negative = inhibition, usual class: inhibitors; AlphaScreen BAZ2B-H3K14Ac peptide displacement; Bromodomain adjacent to zinc finger domain protein 2B (Homo sapiens), Q9UIF8; 360,000 compounds, 4.4% hits; further: on the % scale 0 is the no-effect control and ±100 the full control effect; nearly all actives have a fitted effect of over 60% in size
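AlphaScreen luminescence quantifies BAZ2B engagement of H3K14Ac peptide; the protein and biotinylated peptide are both at 50 nM final, buffer PBS pH 7.4 with 0.01% Tween-20, all steps at room temperature.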
VDR inh = Inhibitors of the vitamin D receptor (VDR): qHTS; Vitamin D3 receptor (Homo sapiens), P11473; Potency, µM, inactives show max response, negative = inhibition, hits mostly inhibitors; VDR-SRC2-3 peptide fluorescence polarization, 2 h; 400,000 compounds, 0.93% hits; further: on the % scale 0 is the no-effect control and ±100 the full control effect
Target sequence (P11473 whole entry, looked up): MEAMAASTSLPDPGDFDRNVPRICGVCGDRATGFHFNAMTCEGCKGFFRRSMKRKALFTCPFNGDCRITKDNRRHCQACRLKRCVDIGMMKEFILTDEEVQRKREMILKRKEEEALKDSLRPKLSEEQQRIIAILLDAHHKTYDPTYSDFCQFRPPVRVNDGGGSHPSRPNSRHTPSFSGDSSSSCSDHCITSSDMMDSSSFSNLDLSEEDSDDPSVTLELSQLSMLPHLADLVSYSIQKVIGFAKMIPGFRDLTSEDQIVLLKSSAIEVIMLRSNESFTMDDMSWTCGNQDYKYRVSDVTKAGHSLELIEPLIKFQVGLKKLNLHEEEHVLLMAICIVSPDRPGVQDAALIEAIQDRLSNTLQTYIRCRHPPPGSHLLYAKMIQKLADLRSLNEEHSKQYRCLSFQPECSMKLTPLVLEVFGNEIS
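Reagent solutions, kept cold and dark, are dispensed first; compounds are then pinned in at 23 nl, plates briefly spun, and incubated 2 h at ambient temperature. Inhibition of VDR–SRC2-3 peptide binding is read by fluorescence polarization.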
HP1b binding inh = HTS for Inhibitors of HP1-beta Chromodomain Interactions with Methylated Histone Tails; Chromobox protein homolog 1 (Homo sapiens), P83916; AlphaScreen HP1-beta / biotin-H3K9me3 peptide binding; Potency, µM (highest dose often 114 µM), inactives show at the top dose activity change, negative = inhibition, usual class: inhibitors; 390,000 compounds, 0.56% hits; further: nearly all actives have a fitted effect of over 70% in size
Target sequence (P83916 whole entry, looked up): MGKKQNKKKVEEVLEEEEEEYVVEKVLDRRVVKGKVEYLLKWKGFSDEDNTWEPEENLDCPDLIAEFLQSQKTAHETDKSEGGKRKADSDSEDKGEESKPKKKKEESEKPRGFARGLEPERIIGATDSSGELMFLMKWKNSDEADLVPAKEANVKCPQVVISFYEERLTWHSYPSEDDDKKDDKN
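Compound inhibition of the preformed complex between 50 nM HP1-beta and 50 nM biotinylated H3K9me3 peptide was read by AlphaScreen. Buffer was PBS pH 7.4 with 0.01% Tween-20. Incubations ran 30 min at room temperature, with 10 ug/mL donor/acceptor beads.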
JMJD2A Tudor = qHTS Assay for Inhibitors of JMJD2A-Tudor Domain; 390,000 compounds, 4.4% hits; AlphaScreen JMJD2A-Tudor / H3K4me3 peptide binding; Lysine-specific demethylase 4A (Homo sapiens), O75164; Potency, µM (highest dose often 114 µM), without a hit: at the top dose activity change, negative = inhibition, actives largely listed as inhibitors; further: on the % scale 0 is the no-effect control and ±100 the full control effect; nearly all actives have a fitted effect of over 50% in size
PLK1 PBD inh = qHTS for Inhibitors of PLK1-PDB (polo-like kinase 1 - polo-box domain): Primary Screen; Serine/threonine-protein kinase PLK1 (Homo sapiens), P53350; Plk1 PBD binding of FITC phosphopeptide, fluorescence polarization; Potency, µM, inactives show max response, negative = inhibition, actives largely listed as inhibitors; 360,000 compounds, 2.8% hits; AID 720504, 2013; further: series mostly up to about 57 µM; on the % scale 0 is the no-effect control and ±100 the full control effect; nearly all actives have a fitted effect of over 65% in size
Numbers without * were called inactive; ? = inconclusive; · = not tested or not shown; ! = a repeat was not active; [ ] = dose if it differs, or a comment. The call rests on the fitted dose curve; in most records, active means well fitted curve in the direction sought with a large enough effect; inconclusive means small, poorly fitted or top-dose-only effect, or another doubt; inactive means no such curve, though single readings can be large; an effect the other way counts as inactive or inconclusive. Potency means the concentration at half of the fitted maximal effect.

SMILES	G9a inh	BAZ2B block	VDR inh	HP1b binding inh	JMJD2A Tudor	PLK1 PBD inh
CC[C@]1(O)CC(O[C@@H]2CC(N(C)C)C(O)C(C)O2)c2c(cc3c(c2O)C(=O)c2c(O)cccc2C3=O)C1C(=O)OC (some centres undefined)	?	·	32µM*	·	·	·
COc1ccc(F)cc1CN1CCN(C(=O)CCC(=O)Nc2nnc(CC(C)C)s2)CC1	-4%	4%	-1%	40%	-2%	8%
CCC(=O)c1cn(Cc2ccccc2)c2ccccc12	198%	46%	11%	87%	38%	-1%
CCCCCCCCCc1ccc(O)cc1	·	·	7%	·	·	·
Cc1c(C)n(O)c2ccc3nonc3c12	?	-13%	-23%	14%	-14%	19µM*
COc1cc(-c2ccc(-[n+]3nc(-c4ccccc4)nn3-c3ccc([N+](=O)[O-])cc3)c(OC)c2)ccc1-[n+]1nc(-c2ccccc2)nn1-c1ccc([N+](=O)[O-])cc1	?	·	1%	·	·	·
O=C1NC(=S)NC(=O)C1=Cc1ccc(OCc2ccccc2)cc1	·	·	40µM*	-9%	79µM*	2.7µM*
CCOC(=O)NC(O)C(Cl)(Cl)Cl (centres undefined)	-1%[12.7 µM]	·	5%	·	·	·
O=C(CN1CCCCC1c1cccnc1)c1ccccc1 (centres undefined)	·	·	-14%	·	·	·
Cc1nc2ccc(NC(=O)c3ccc(Cl)s3)cc2s1	4%	3%	-22%	63%	-17%	-7%
O=C(C1CC(c2ccccc2O)=NO1)N1CCC2(CC1)OCCO2 (centres undefined)	50µM*	-8%	-3%	12%	14µM*	0%
C[N+]1(C)CCO[C@](O)(c2ccc(-c3ccc([C@]4(O)C[N+](C)(C)CCO4)cc3)cc2)C1	13%[21.5 µM]	·	-1%	·	·	·
CCCN(CC#CCOc1ccc(OC)cc1)CCC	8.9µM*	56µM*	-4%	-47%	6.3µM*	-8%
CCCC(C)C1(CC)C(=O)NC(=S)NC1=O (centres undefined)	26%[59 µM]	·	6%	·	·	·
CN1CC[C@@]23CCCCC2C1Cc1ccc(O)cc13 (some centres undefined)	·	·	6%	·	·	·
CC(=O)OCC1=C(C(=O)O)N2C(=O)[C@@H](N)[C@@H]2SC1	0%[5.15 µM]	·	-2%	·	·	·
CSCC[C@H](NC(=O)[C@H](CC(C)C)NC(=O)[C@@H](Cc1cnc[nH]1)NC(=O)[C@H](Cc1ccccc1)NC(=O)[C@@H](Cc1ccccc1)NC(=O)[C@@H](N)Cc1ccc(O)cc1)C(N)=O	·	·	-14%	·	·	·
CCN(CC)c1ccc(CNc2nc3ccccc3n2C)cc1	·	45µM*	6%	24%	?	-1%
CCC(C)C(=O)OC1C(O)C2C(CN3CC(C)CCC3[C@]2(C)O)C2C[C@]34O[C@@]5(O)C(OC(=O)C(C)(O)CC)CCC3(C)C5C(OC(C)=O)C(OC(C)=O)C4[C@@]21O (some centres undefined)	0%[2.33 µM]	·	2%	·	·	·
CC(=O)Nc1ccc(CC(=O)N2CCN(Cc3ccccc3)CC2)cc1	-2%	-6%	2%	5%	-9%	-9%
Oc1ccc(/C=N/NP(=S)(c2ccccc2)c2ccccc2)cc1	?	?	-29%	?	?	24µM*
O=C(Oc1ccccc1)N1CCC[C@@]2(CCN(Cc3nccs3)C2)C1	-6%[12.7 µM]	·	-14%	·	·	·
CCc1ccccc1N1C(=O)NC(=O)/C(=C\c2cc(C)n(C)c2C)C1=O	9%[59 µM]	-4%	?	?	-15%	-15%
CCOc1ccc(CN(CCc2ccc3c(c2)OCO3)Cc2cccc(Br)c2)cc1	?	?	7%	?	5µM*	·
O=c1[nH]c2ccccc2o1	-45%	-4%	-7%	22%	32µM*	-13%
SMILES	G9a inh	BAZ2B block	VDR inh	HP1b binding inh	JMJD2A Tudor	PLK1 PBD inh
O=C(O)/C=C\CO	·	·	-3%	·	·	·
Cc1ccc(NC(=O)OC(C)CNC(=O)Oc2cccc(C)c2)cc1 (centres undefined)	3%	?	-14%	31%	-12%	-20%
Cc1ccccc1CN1CCN(C(=O)Cc2ccccc2)CC1	16µM*	25µM*	0%	22µM*	11µM*	-10%
CC1=NN(c2ccccc2)C(=O)C1/C=C1\C(=O)NC(=O)N(c2ccc(C)c(C)c2)C1=O (centres undefined)	45µM*	?	-9%	-14%	-5%[11.4 µM]	21µM*
CCOc1cc(C=C2C(=O)NC(=O)NC2=O)cc([N+](=O)[O-])c1O	·	56µM*	·	·	·	·
CN1CCc2nc(N)c(C#N)c(-c3ccccc3)c2C1	-18%[59 µM]	-7%	-12%	6%	-6%	-11%
O=C(O)C1Sc2[nH]c(=O)sc2C2c3cc(Cl)ccc3OC(=O)C12 (centres undefined)	28µM*	?	-14%	-16%	?	?
COc1ccc(OCC(=O)N2CCN(C3CCC(c4ccccc4)CC3)CC2)cc1 (centres undefined)	?	50µM*	-5%	?	20µM*	-10%
COc1ccc(CNC(=O)CSCc2cnn(-c3ccccc3)c2-n2cccc2)cc1OC	-40%[59 µM]	28µM*	31%	-13%	-30%	·
Clc1ccc(C(Cl)(Cl)Cl)c(Cl)c1	6%[0.501 µM]	7%	1%	82%	42%	11µM*
Cc1ccc(S(=O)(=O)Oc2ccccc2C=C2C(=O)NC(=O)NC2=O)cc1	·	·	·	·	·	4.7µM*
CCOC(=O)c1sc(=NC(=O)c2ccc(C)c(C)c2)n(C)c1C	11%[59 µM]	-5%	-22%	-10%	20µM*	27µM*
CC(=O)Nc1c(I)c(C(=O)O)c(I)c(N(C)C(C)=O)c1I	?	·	2%	·	·	·
C=CCc1ccc2c(c1)OCO2	-4%[2.33 µM]	·	4%	·	·	·
C[N+]1([O-])[C@@H]2CC[C@H]1CC(OC(=O)[C@@H](CO)c1ccccc1)C2 (some centres undefined)	22%[5.15 µM]	·	-9%	·	·	·
Oc1ccc(CCN2CCCCC2)cc1	·	·	1%	21%[57 µM]	0%	-2%
Cc1cccc(CN2CCN(Cc3ccc(Cl)cc3)CC2)c1	7.1µM*	32µM*	-3%	?	1.1µM*	3%
O=C(c1cn(Cc2ccccc2)c2ccccc12)C1CC1	38%[59 µM]	14%	?	30%	23%	27µM*
